Results published in article PMC11062922 (Nature Chemical Biology, 2023).
Where two headings read alike, the source gives them in different places.

Legend:
Parameters in all cases: species or system human, MV4-11 + K-562 + COLO205 + SK-N-BE2 + OVCAR-8
MELK = details: read-out: apparent Kd, n = 1
CDK6 = details: read-out: apparent Kd; compound concentrations: 100 nM and 1000 nM (sheet 'Samples'), CATDS: 3.7997833467257401E-2; n = 1
CSNK1G1 = details: read-out: apparent Kd, compound concentrations: 100 nM and 1000 nM (sheet 'Samples'), n = 1
ILK = details: read-out: apparent Kd; compound concentrations: 100 nM and 1000 nM (sheet 'Samples'), CATDS: 4.6551408852927599E-2; n = 1
MAPK10 = details: read-out: apparent Kd, n = 1
STRADA = details: read-out: apparent Kd, compound concentrations: 100 nM and 1000 nM (sheet 'Samples'), n = 1
PRKX;PRKY = details: read-out: apparent Kd, compound concentrations: 100 nM and 1000 nM (sheet 'Samples'), n = 1
DCTPP1 = details: read-out: apparent Kd, n = 1
PIP4K2C = details: read-out: apparent Kd, n = 1
MARK4 = details: read-out: apparent Kd, compound concentrations: 100 nM and 1000 nM (sheet 'Samples'), n = 1
COX5A = details: read-out: apparent Kd, n = 1
STK26 = details: read-out: apparent Kd, n = 1
CDK7 = details: read-out: apparent Kd, compound concentrations: 100 nM and 1000 nM (sheet 'Samples'), n = 1
MAP3K11 = details: read-out: apparent Kd, compound concentrations: 100 nM and 1000 nM (sheet 'Samples'), n = 1
PRKAA1 = details: read-out: apparent Kd, compound concentrations: 100 nM and 1000 nM (sheet 'Samples'), n = 1
PRKAA2 = details: read-out: apparent Kd, compound concentrations: 100 nM and 1000 nM (sheet 'Samples'), n = 1
PRKAG2 = details: read-out: apparent Kd, compound concentrations: 100 nM and 1000 nM (sheet 'Samples'), n = 1
STK4 = details: read-out: apparent Kd, n = 1
SLK = details: read-out: apparent Kd; compound concentrations: 100 nM and 1000 nM (sheet 'Samples'), CATDS: 2.2249249802163501E-2; n = 1
[1] = compound concentrations:100 nM and 1000 nM (sheet 'Samples')

Compound: CC(C)c1cc(-c2ccc3c(N)n[nH]c3c2)nc(N)n1 [GSK2250882A]
- potency estimated from few doses (MELK; [1]): 1.3 µM

Compound: COc1ccc(Nc2nccc(N3CCC(NC(=O)Nc4ccc5c(c4)OCO5)C3)n2)cc1 (stereo not drawn) [GSK1379745A]
- potency estimated from few doses (CDK6): 1.68 µM
- potency estimated from few doses (CSNK1G1; CATDS: 3.8833809861808503E-2): 1.6 µM
- potency estimated from few doses (ILK): 1.11 µM
- potency estimated from few doses (MAPK10; compound concentrations: 100 nM and 1000 nM (sheet 'Samples'), CATDS: 3.9230525665234099E-2): 1.57 µM
- potency estimated from few doses (STRADA; CATDS: 3.4015058114393301E-2): 2.21 µM

Compound: O=C1N=C(NCC(CO)c2ccccc2)S/C1=C\c1ccc2ncccc2c1 (stereo not drawn) [RO4582641-000]
- potency estimated from few doses (PRKX;PRKY; CATDS: 6.1310776599809498E-2): 1.91 µM

Compound: O=C1N=C(NCCc2cccc(Cl)c2)S/C1=C\c1ccc2ncccc2c1 [RO4509201-000]
- potency estimated from few doses (DCTPP1; compound concentrations: 100 nM and 1000 nM (sheet 'Samples'), CATDS: 5.6638769409894603E-2): 1.59 µM

Compound: COc1ccc(CNC(=O)NC2CCN(c3ccnc(Nc4cc(OC)c(OC)c(OC)c4)n3)C2)cc1 (stereo not drawn) [GSK1379748A]
- potency estimated from few doses (PIP4K2C; compound concentrations: 100 nM and 1000 nM (sheet 'Samples'), CATDS: 0.31006537475482299): 2.12 µM

Compound: CS(=O)(=O)CCNCc1ccc(-c2ccc3ncnc(Nc4ccc(OCc5cccc(F)c5)c(C(F)(F)F)c4)c3c2)o1 [GW576484X]
- potency estimated from few doses (CSNK1G1; CATDS: 5.4638885824274799E-2): 1.62 µM
- potency estimated from few doses (MARK4; CATDS: 5.9224998960535298E-2): 1.37 µM
- potency estimated from few doses (STRADA; CATDS: 5.2854601863181902E-2): 1.74 µM

Compound: Nc1nc(-c2ccc3c(N)n[nH]c3c2)cc(N2CCCCC2)n1 [GSK2228768A]
- potency estimated from few doses (COX5A; [1]): 1.06 µM
- potency estimated from few doses (DCTPP1; [1]): 1.72 µM
- potency estimated from few doses (STK26; [1]): 1.33 µM

Compound: O=C1N=C(NCc2cccs2)SC1Cc1ccc2ncccc2c1 (stereo not drawn) [RO4629078-000]
- potency estimated from few doses (CDK7; CATDS: 2.7171532019021599E-2): 0.112 µM
- potency estimated from few doses (MAP3K11; CATDS: 8.9937609356747009E-3): 0.89 µM
- potency estimated from few doses (MARK4; CATDS: 9.8317273929225003E-3): 0.699 µM
- potency estimated from few doses (MELK; compound concentrations: 100 nM and 1000 nM (sheet 'Samples'), CATDS: 7.0296492391178304E-3): 2.19 µM
- potency estimated from few doses (PIP4K2C; compound concentrations: 100 nM and 1000 nM (sheet 'Samples'), CATDS: 1.8402634239812199E-2): 0.201 µM
- potency estimated from few doses (PRKAA1; CATDS: 1.35837809267181E-2): 0.343 µM
- potency estimated from few doses (PRKAA2; CATDS: 1.00285824398185E-2): 0.665 µM
- potency estimated from few doses (PRKAG2; CATDS: 1.6046460203227E-2): 0.253 µM
- potency estimated from few doses (PRKX;PRKY; CATDS: 7.8908157683285005E-3): 1.35 µM

Compound: O=C1N=C(NCc2ccccc2)S/C1=C\c1ccc2ncccc2c1 [RO4442080-000]
- potency estimated from few doses (PRKX;PRKY; CATDS: 0.10891085030607001): 0.835 µM

Compound: Cc1cccc(-c2cc(-c3c[nH]nc3-c3ccccn3)ccn2)c1 [GW679395X]
- potency estimated from few doses (MAPK10; [1]): 1.73 µM

Compound: CS(=O)(=O)Cc1ccc(Nc2nccc(-c3c(-c4cccc(NC(=O)C5CCCCC5)c4)nn4ncccc34)n2)cc1 [GSK350559A]
- potency estimated from few doses (PIP4K2C; [1]): 0.136 µM
- potency estimated from few doses (STK4; [1]): 1.77 µM

Compound: CN1C(=O)c2ccccc2N(C)c2nc(Nc3cnn(C4CCNCC4)c3)ncc21 [XMD-17-51]
- potency estimated from few doses (CDK7; CATDS: 1.6224786894182001E-2): 0.901 µM
- potency estimated from few doses (MARK4; CATDS: 2.0662278149912901E-2): 0.412 µM
- potency estimated from few doses (PRKAA1; CATDS: 1.61806798261299E-2): 0.911 µM
- potency estimated from few doses (PRKAG2; CATDS: 1.7077716006994301E-2): 0.75 µM

Compound: COc1cccc(-n2ncc3c(N/N=C/c4ccc(C(=O)NCCN(C)C)cc4)ncnc32)c1.Cl [GW784307A]
- potency estimated from few doses (COX5A; compound concentrations: 100 nM and 1000 nM (sheet 'Samples'), CATDS: 2.84173796904106E-2): 1.28 µM

Compound: CNC(=O)c1ccccc1Nc1nc(Nc2cccc(CS(C)(=O)=O)c2)ncc1C.O=CO [GSK1520489A]
- potency estimated from few doses (MAPK10; compound concentrations: 100 nM and 1000 nM (sheet 'Samples'), CATDS: 1.2611209241053301E-2): 0.502 µM
- potency estimated from few doses (MELK; compound concentrations: 100 nM and 1000 nM (sheet 'Samples'), CATDS: 9.6320632964756892E-3): 1.61 µM
- potency estimated from few doses (SLK): 0.107 µM

Compound: CC(C)c1nc(-c2cccc(NS(=O)(=O)c3c(F)cccc3F)c2)c(-c2ccnc(Nc3ccc(N4CCOCC4)nc3)n2)s1.Cl [GSK1723980B]
- potency estimated from few doses (MAP3K11; CATDS: 1.8312802074437001E-2): 0.662 µM

Compound: CC(C)c1nc(-c2cccc(NS(=O)(=O)c3c(F)cccc3F)c2F)c(-c2ccnc(Nc3ccc(N4CCOCC4)nc3)n2)s1 [GSK2008607A]
- potency estimated from few doses (MAP3K11; CATDS: 3.6955578451965801E-2): 0.316 µM
- potency estimated from few doses (PRKAA2; CATDS: 2.0597012246937899E-2): 1.25 µM

Compound: CN(C)Cc1ccc(-c2ccc3c(Nc4ccc(Oc5ccccn5)cc4)ccnc3c2)o1 [GW567148X]
- potency estimated from few doses (CDK7; CATDS: 2.45792325734666E-2): 0.573 µM
- potency estimated from few doses (PRKAA1; CATDS: 1.81087827293436E-2): 1.38 µM

Compound: CN1CCc2ccc(Nc3nccc(-c4c(-c5cccc(NC(=O)c6c(F)cccc6F)c5)nc5ccccn45)n3)cc2C1.Cl [GSK1010829B]
- potency estimated from few doses (STK4; compound concentrations: 100 nM and 1000 nM (sheet 'Samples'), CATDS: 3.6315985659661598E-2): 1.17 µM

Compound: Nc1ncc(-c2cn[nH]c2)c2scc(-c3ccc4c(c3)CCN4C(=O)Cc3ccccc3)c12 [GSK2593067A]
- potency estimated from few doses (STK4; compound concentrations: 100 nM and 1000 nM (sheet 'Samples'), CATDS: 7.8104026917421798E-2): 0.768 µM

Compound: O=S(=O)(CCOCc1ccc(-c2ccc3ncnc(Nc4ccc(OCc5cccc(F)c5)c(Cl)c4)c3c2)o1)c1ccccc1 [GW615311X]
- potency estimated from few doses (MAPK10; compound concentrations: 100 nM and 1000 nM (sheet 'Samples'), CATDS: 3.14341615066977E-2): 1.07 µM
- potency estimated from few doses (STK26; compound concentrations: 100 nM and 1000 nM (sheet 'Samples'), CATDS: 2.23099896492461E-2): 2.34 µM
